High-throughput results deposited in PubChem by several laboratories.
UBC13 inh = blocks human UBC13 polyubiquitin chain formation; P61088; TR-FRET; inhibition, % at 20 µM; 0.47% of 330,000 active; AID 485273; in the data active means inhibition above about 45%, passing the limit was not always enough; inconclusive means no clear call, values can overlap the other calls
Target sequence (P61088 whole entry, looked up): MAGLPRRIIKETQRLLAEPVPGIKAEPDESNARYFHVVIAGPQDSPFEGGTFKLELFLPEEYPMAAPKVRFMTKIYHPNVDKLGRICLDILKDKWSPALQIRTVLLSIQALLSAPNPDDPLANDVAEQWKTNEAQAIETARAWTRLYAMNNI
UBC9 SUMO inh = inhibitors of human SUMOylation (UBC9); P63279; 0.36% of 290,000 active; HTRF SUMOylation assay, SAE1/SAE2 + UBC9, in vitro; inhibition, % at 35 µM; in the data active means inhibition above about 50%, passing the limit was not always enough; inconclusive means no clear call, values can overlap the other calls
Target sequence (P63279 whole entry, looked up): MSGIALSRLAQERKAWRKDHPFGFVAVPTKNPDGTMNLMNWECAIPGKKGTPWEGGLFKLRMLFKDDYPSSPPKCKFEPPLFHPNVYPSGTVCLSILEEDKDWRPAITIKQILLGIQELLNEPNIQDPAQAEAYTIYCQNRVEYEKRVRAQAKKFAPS
sPLA2-III inh = Inhibits HGIII-sPLA2 liposome hydrolysis, primary screen | 0.56% of 370,000 active | AID 743126 | inhibition, % at 12.2 µM | Q9NZ20 | QFRET BODIPY PC-A2 liposome hydrolysis, fluorescence;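 active means inhibition above mean plus 3 SD of compounds lying within the high and low control bounds, cut at about 19% in these data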
NR3A LBD binder = modulates the human NR3A ligand-binding domain; Tm shift relative to glycine control, % at 25 µM; 2.5% of 340,000 active; NR3A LBD differential scanning fluorimetry, Tm shift; 0% = protein alone, 100% = glycine-bound protein;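 active means melting temperature shift of at least 10% of the positive control shift, at one fixed dose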
A number is an active result; - = inactive; ? = inconclusive; . = no result given. In the library only some 3.3% were active in any assay of this set; here they are far more common.

SMILES | UBC13 inh | UBC9 SUMO inh | sPLA2-III inh | NR3A LBD binder
Cc1nc(Nc2cccc(O)c2)c2oc3ccccc3c2n1 | - | - | - | -
O=C(NCC(c1cccnc1)N1CCN(c2ccccc2F)CC1)OCc1ccccc1 (configuration not stated) | - | - | - | 12
Cc1cccc(Nc2ccccc2C(=O)O)c1C | - | - | - | 14
CCCCc1c(C)c2ccc(OCC(C)=O)cc2oc1=O | - | - | - | -
CCCCCCCCN1CCS(=O)(=O)N(Cc2ccc(F)cc2)C(C(=O)OC)C1 (configuration not stated) | . | . | - | .
COc1ccc(/C=N/NS(=O)(=O)c2ccc(F)cc2)cc1COc1cc(F)ccc1[N+](=O)[O-] | - | - | - | 11
COc1ccc(NC(=O)c2cccc(N3C(=O)C4C5C=CC(C6CC56)C4C3=O)c2)c(OC)c1 (configuration not stated) | - | - | - | -
C/C(=N\OC(=O)Nc1ccc(Cl)cc1)c1ccc(F)c(F)c1 | - | - | - | 36
CC(C)(C)C(=O)NC(NC(=S)Nc1sc2c(c1C#N)CCCC2)C(Cl)(Cl)Cl (configuration not stated) | - | - | - | 16.2
CCC(C)N(C(=O)COc1ccc(Cl)c2cccnc12)C1CCS(=O)(=O)C1 (configuration not stated) | 55 | . | - | -
CC(C)NC(=O)CCn1nnc(-c2cccs2)n1 | . | . | - | .
Cc1ccc(C=NNC(=O)CSc2nc3sc4c(c3c(=O)n2-c2ccccc2)CCCC4)s1 | . | . | - | .
CC(C)(C)OC(=O)N1c2ccccc2[C@]2(N3CCCC3)C[C@H](C(=O)O)N(C(=O)OC(C)(C)C)[C@H]12 | . | . | - | .
CCSC1=N/C(=C\c2cccc(F)c2)C(=O)S1 | - | - | - | 15.4
Cc1cccc(C(=O)NCC(=O)OCC(=O)N(C)CC(=O)Nc2ccc(F)cc2)c1 | - | . | - | -
CCOc1ccc(Br)cc1C(=O)Nc1ccc(C(=O)NCC(C)C)cc1 | - | - | - | 13
Cc1[nH]n(-c2ncc(-c3ccccc3)s2)c(=O)c1C(c1ccc(Br)cc1)C(C#N)C#N (configuration not stated) | - | 64 | - | -
O=C(Nc1cccc(C(F)(F)F)c1)c1cccnc1NCCO | - | - | - | -
C=CCN1[C@H](CC(C)C)COc2cccc(F)c2S1(=O)=O | . | . | - | .
Cc1ccc(NC(NC(=O)c2cccs2)C(Cl)(Cl)Cl)cc1C (configuration not stated) | - | - | - | 12
COc1cccc(CCNC(=O)CCc2nc(-c3ccccc3F)no2)c1 | . | . | - | .
CCN(CC)c1ccc(NC(=O)c2cc3c(C)nn(-c4ccccc4)c3s2)cc1 | . | . | - | .
Cc1ccc(Cn2cc(/C=N/NC(=O)Cc3nnc(NC(=O)c4ccc(C)cc4)s3)c3ccccc32)cc1 | - | - | - | 13
COc1ccc(NC(=O)Cn2nnc(C(=O)Nc3ccc(F)c(Cl)c3)c2N)cc1OC | - | - | - | 78
CCCCN(CCCC)C1=Nc2ccccc2N/C1=C(/C#N)C(=O)OCC | - | - | - | 17
SMILES | UBC13 inh | UBC9 SUMO inh | sPLA2-III inh | NR3A LBD binder
O=C(CNc1cccc2ccccc12)N/N=C/c1ccccn1 | - | - | - | -
CCCCCCCCCCCCCCCC[n+]1ccccc1 | . | . | - | -
COC(=O)[C@]12C[C@H](CC(=O)N3CCSCC3)C(=O)N(CCc3ccc(OC)c(OC)c3)C1=C[C@H](C1CCCC1)O[C@@H]2C | . | . | - | .
Cc1ccc(-c2cc(C(=O)NN=Cc3ccc(-c4ccccc4)cc3)[nH]n2)cc1C | . | . | - | .
COc1ccc(C(=O)Nc2ccc(-c3ccc(NC(=O)c4ccc(OC)cc4)c(OC)c3)cc2OC)cc1 | - | - | - | 27.5
Cc1ccc(CNC(=O)c2cc3c(=O)n4ccccc4nc3n(Cc3ccco3)c2=N)cc1 | - | - | - | -
O=S(=O)(/N=C(/Nc1ccc(Cl)c(S(=O)(=O)Nc2ccccc2Cl)c1)c1ccc(F)cc1)c1ccccc1 | - | - | - | 14
CN(C)Cc1nc2ccccc2c(=O)n1Cc1nc(-c2cccc([N+](=O)[O-])c2)cs1 | - | - | - | -
COc1ccc(CCN(Cc2nc(-c3ccccc3)no2)Cc2nc(-c3ccccc3)no2)cc1OC | - | - | - | 16.0
COc1ccc(C(=O)NCCc2c[nH]c3ccccc23)cc1 | - | - | - | 10.0
Cc1ccc2oc3ccccc3c(=O)c2c1 | . | . | - | -
COc1cc(NC(=O)c2cc(OC)c(OC)c(OC)c2)ccc1NC(=O)c1cccs1 | - | - | - | -
CC(=O)c1ccc(NC(=O)C(C)OC(=O)C(C)Oc2cccc(C)c2)cc1 (configuration not stated) | - | - | - | 10
CN(C)S(=O)(=O)c1cccc(C(=O)N/N=C\c2ccccc2[N+](=O)[O-])c1 | . | . | - | .
Cc1cc(C)nc(N2CCC(C(=O)N(C)CCc3ccccn3)CC2)n1 | . | . | - | .
CCOc1ccccc1NC(=O)c1nnn(CC(=O)Nc2cc(C)cc(C)c2)c1N | - | . | - | 13
Cc1cc(C(=O)N/N=C/c2ccc(-c3ccc(C)c(Cl)c3)o2)n[nH]1 | - | 57.7 | - | 14.6
Nc1cc2nn(-c3ccccc3)nc2cc1Cl | . | 78 | - | -
CCOc1cccc(C(=O)NC(=S)Nc2cccc(NC(=O)c3ccccc3Cl)c2)c1 | - | - | - | 16
Cc1cc(SCC(=O)Nc2ccccc2)n2ncc(-c3ccccc3)c2n1 | - | - | - | 31.7
O=C(Nc1cc(Cl)ccc1F)C1CCCN1S(=O)(=O)c1cccc2cccnc12 (configuration not stated) | . | . | - | .
O=C1NN(c2ccccc2)C(=O)/C1=C\c1ccc(-c2cc([N+](=O)[O-])ccc2O)o1 | - | - | - | 23
Cc1ccc(NC(=O)Nc2ccc3c(c2)nc(C)n3C)cc1 | - | - | - | -
COc1ccccc1-c1c(C#N)c(N)nc2c1CCc1ccccc1-2 | - | 98.1 | - | -
CCN(C(=S)Nc1cccnc1)c1cccc2ccccc12 | - | 100 | - | -
SMILES | UBC13 inh | UBC9 SUMO inh | sPLA2-III inh | NR3A LBD binder
CC(C)(O)C#Cc1ccc(CNC[C@H]2O[C@@H](n3cnc(C(N)=O)n3)[C@H](O)[C@@H]2O)s1 | . | . | - | 11
COc1ccc(-c2c(C)cc3oc(=O)cc(-c4ccccc4)c3c2C)cc1 | . | . | - | 15.4
Cn1c(=O)cc(OCC(=O)NCCCN2CCN(c3ccccc3F)CC2)c2ccccc21 | - | - | - | -
O=C(NCc1ccco1)C(c1ccc(F)cc1)N(Cc1cccnc1)C(=O)Cn1nnc2ccccc21 (configuration not stated) | - | - | - | -
Cc1oc2c(c(C)cc3oc(=O)c(CC(=O)NCC(=O)NCC(=O)NCC(C)O)c(C)c32)c1C (configuration not stated) | - | 60 | - | -
Cc1c(/C=N\NC(=O)c2c[nH]c3ccccc23)cnn1C | - | - | - | -
CSCCC(NC(=O)c1ccccc1)C(=O)N(C)CC(=O)Nc1ccc(N2CCOCC2)cc1 (configuration not stated) | - | - | - | 12.6
COc1ccc(Cl)cc1NC(=S)NCCc1c[nH]c2ccccc12 | - | - | - | 28.7
O=C(N/N=C/C=C/c1ccccc1[N+](=O)[O-])c1ccncc1 | - | - | - | -
O=C(Nc1ccccc1[N+](=O)[O-])NC1CCCCN(Cc2ccc(Cl)cc2)C1=O (configuration not stated) | . | . | - | .
CC1(C)Cc2c(sc(NC(=O)Nc3ccccc3)c2C(N)=O)CO1 | - | - | - | -
O=C(CCN1C(=O)NC2(CCCC2)C1=O)Nc1ccc(-c2nc3ccccc3s2)cc1 | - | . | - | 26
Cc1ccc2oc(=O)cc(/C=C/c3ccccc3)c2c1 | - | - | - | 18.1
O=C(NC1CCCCN(Cc2ccc(Cl)cc2)C1=O)c1cc(-c2ccccc2)no1 (configuration not stated) | . | . | - | .
COc1cccc(NC(=O)Nc2nc3ncccn3c2-c2ccc(C(F)(F)F)cc2)c1 | . | . | - | .
O=S(=O)(c1ccc2nc(-c3ccccc3)[nH]c2c1)N1CCN(c2ccc(Cl)cc2)CC1 | - | - | - | 13.4
Cc1nn(-c2nc3ccccc3s2)c(N)c1Sc1ccc(F)cc1 | - | - | - | 15
Cc1ccc(OCCn2c(CCNC(=O)c3ccc(F)cc3F)nc3ccccc32)cc1 | . | . | - | .
Oc1ccc(/C=N/N=C/c2ccc(O)c(O)c2)cc1O | - | - | - | 27.6
COc1ccc(S(=O)(=O)N(C)CC(=O)NCCC2=CCCCC2)cc1 | - | - | - | -
COC(=O)c1ccc(NC(=O)c2nc(S(=O)(=O)Cc3cccc(C)c3)ncc2Cl)cc1 | - | - | - | -
